Laboratory results as given in PubChem BioAssay AID1159580 (chemical genetic matrix, 2015).
Out of some 5,500 compounds screened, about 2,000 (36%) were called active. Roughly 18% stayed inconclusive and do not appear here. Rule as the data show it: active = normalized growth mostly below about 0.91 (no sharp cut-off); inconclusive = no clear call, values can overlap the other calls; inactive = mostly above about 0.92. The list shows a part of the results.

Assay: chemical genetic growth profiling, strain panel (AID 1159580);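 also: tested at 20 µM; growth read once vehicle control cultures reached saturation at 30 °C; 1 = growth at the plate median or of vehicle wells; lower values mean less growth of the strain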
Conditions: S. cerevisiae deletion strains, growth OD

Measured: normalized growth

O=c1cc(-c2ccc(O)c(O)c2)oc2ccccc12
active: locus YDR069C, strain doa4, active compounds read low 0.893 | locus YOR106W, strain vam3, active compounds read low 0.867
inactive: locus YAL021C, strain ccr4, active compounds read low 0.999 | locus YAL026C, strain drs2, active compounds read low 0.964 | locus YAL030W, strain snc1, active compounds read low 0.986 | locus YBL061C, strain skt5, active compounds read low 0.965 | locus YBR009C, strain hhf1, active compounds read low 0.933 | locus YBR023C, strain chs3, active compounds read low 0.961 | locus YBR171W, strain sec66, active compounds read low 0.97 | locus YBR231C, strain swc5, active compounds read low 0.924 | locus YBR279W, strain paf1, active compounds read low 0.977 | locus YCL011C, strain gbp2, active compounds read low 0.956 | locus YCL016C, strain dcc1, active compounds read low 0.969 | locus YCL061C, strain MRC1, active compounds read low 0.965 | locus YCL069W, strain vba3, active compounds read low 0.996 | locus YCR088W, strain abp1, active compounds read low 0.997 | locus YDL005C, strain med2, active compounds read low 0.998 | locus YDL040C, strain nat1, active compounds read low 0.989 | locus YDR001C, strain nth1, active compounds read low 0.994 | locus YDR137W, strain rgp1, active compounds read low 0.985 | locus YDR159W, strain sac3, active compounds read low 0.971 | locus YDR195W, strain ref2 1.02 | locus YDR297W, strain sur2, active compounds read low 0.971 | locus YDR334W, strain swr1, active compounds read low 0.976 | locus YDR335W, strain msn5, active compounds read low 0.995 | locus YDR392W, strain spt3, active compounds read low 0.954 | locus YEL003W, strain gim4, active compounds read low 0.946 | locus YEL037C, strain rad23, active compounds read low 0.984 | locus YEL061C, strain CIN8 (second series), active compounds read low 0.989 | locus YER015W, strain faa2, active compounds read low 0.955 | locus YER016W, strain bim1, active compounds read low 0.991 | locus YER111C, strain swi4, active compounds read low 0.962 | locus YER155C, strain BEM2 (second series), active compounds read low 0.926 | locus YFR010W, strain ubp6, active compounds read low 0.947 | locus YGL167C, strain pmr1, active compounds read low 0.98 | locus YGL173C, strain kem1, active compounds read low 0.936 | locus YGL227W, strain vid30, active compounds read low 0.991 | locus YGL240W, strain doc1, active compounds read low 1.01 | locus YGL253W, strain hxk2, active compounds read low 0.963 | locus YHR013C, strain ard1, active compounds read low 0.983 | locus YHR027C, strain rpn1, active compounds read low 0.966 | locus YHR142W, strain chs7, active compounds read low 0.962 | locus YJL092W, strain hpr5, active compounds read low 0.983 | locus YJL095W, strain BCK1 (second series), active compounds read low 0.976 | locus YJL115W, strain asf1, active compounds read low 0.991 | locus YJL129C, strain trk1, active compounds read low 0.978 | locus YJL154C, strain vps35, active compounds read low 0.996 | locus YJL164C, strain tpk1, active compounds read low 0.942 | locus YJL166W, strain qcr8, active compounds read low 0.932 | locus YJL187C, strain SWE1, active compounds read low 0.982 | locus YKL160W, strain elf1, active compounds read low 0.974 | locus YKR026C, strain gcn3, active compounds read low 0.972 | locus YKR091W, strain srl3, active compounds read low 1 | locus YLL001W, strain dnm1, active compounds read low 0.965 | locus YLL026W, active compounds read low 0.987 | locus YLL041C, strain sdh2, active compounds read low 0.99 | locus YLR027C, strain aat2, active compounds read low 0.943 | locus YLR221C, strain rsa3, active compounds read low 0.927 | locus YLR258W, strain gsy2, active compounds read low 0.967 | locus YLR262C, strain YPT6 (second series), active compounds read low 0.934 | locus YLR320W, strain mms22, active compounds read low 0.943 | locus YLR342W, strain FKS1, active compounds read low 0.961 | locus YLR357W, strain rsc2, active compounds read low 0.927 | locus YLR370C, strain arc18, active compounds read low 0.993 | locus YLR384C, strain iki3, active compounds read low 0.981 | locus YML120C, strain ndi1, active compounds read low 0.978 | locus YMR125W, strain sto1, active compounds read low 0.991 | locus YMR129W, active compounds read low 0.99 | locus YMR205C, strain PFK2, active compounds read low 0.982 | locus YMR231W, strain pep5, active compounds read low 0.961 | locus YNL071W, strain lat1, active compounds read low 0.965 | locus YNL209W, strain ssb2, active compounds read low 0.932 | locus YNL248C, strain rpa49, active compounds read low 0.986 | locus YNL322C, strain KRE1 (second series), active compounds read low 0.989 | locus YNR049C, strain mso1, active compounds read low 0.992 | locus YOR001W, strain rrp6, active compounds read low 0.928 | locus YOR070C, strain gyp1, active compounds read low 0.956 | locus YOR080W, strain dia2, active compounds read low 0.986 | locus YOR083W, strain WHI5, active compounds read low 0.959 | locus YOR265W, strain rbl2, active compounds read low 1.01 | locus YOR270C, strain vph1, active compounds read low 0.83 | locus YOR290C, strain snf2, active compounds read low 0.968 | locus YPL051W, strain arl3, active compounds read low 0.926 | locus YPL078C, strain atp4, active compounds read low 0.985 | locus YPL106C, strain sse1, active compounds read low 0.938 | locus YPL240C, strain hsp82, active compounds read low 0.99
